A number with no mark means an inactive call. Active and inactive are the calls of the source. The rule behind the calls is not given here.
Potency is the fitted concentration of half-maximal effect.

The subject of this assay is HIV-1 nucleocapsid protein NCp7 (binding to TG oligonucleotide). Description: HIV Nucleocapsid (AID 346).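 Note: potency is for inhibitors that block NC binding and lower polarization.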 The settings on record: HIV-1 NC / fluorescein-TGTGTGTG probe, fluorescence polarization. The essentials:
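Reagents dispensed (10 nM TG4xF, 100 nM HIV-1 NC), plates spun, compounds pin-transferred, then incubated 1 hr at room temperature before FP imaging. Buffer: Hepes pH 7.5, 250mM NaCl, 1uM ZnCl2, 100 uM TCEP, 5 mM 2-mercaptoethanol.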
With `CC(=O)N1CCC[C@@]2(CCN(Cc3nccs3)C2)C1`, the Potency was over 20 µM.

For the molecule `O=c1c(-c2ccc(Cl)cc2)nc2cnc(Nc3ccccc3)nc2n1C[C@H]1CCCO1`, the Potency was 0.219 µM (active).

On to `Cn1cccc1C(=O)N1CCC2(CCN(Cc3nccs3)CC2)CC1`, for which the Potency is over 20 µM.

With `COc1ccc(Oc2ncc3nc(-c4cccc(C#N)c4)c(=O)n(C)c3n2)cc1`, the Potency is over 20 µM.

For `COc1ccc(Oc2ncc3nc(-c4ccc(Cl)cc4)c(=O)n(C[C@H]4CCCO4)c3n2)cc1`, the Potency is over 20 µM.

Turning to `CN1CCN(c2ncc3nc(-c4cn(C)c5ccccc45)c(=O)n(CCC#N)c3n2)CC1`, the Potency is over 20 µM.

As to `CC(=O)NCCNc1ncnc2ccc(-c3ccccc3C#N)cc12`, the Potency was over 20 µM.

With `Cc1nc2cnc(Nc3ccccc3)nc2n(CCC#N)c1=O`, the Potency was over 20 µM.

On to `CN(C)Cc1ccccc1-c1cncnc1NCc1ccccc1`, for which the Potency was over 20 µM.

For `Cn1cc(-c2nc3cnc(N4CCNCC4)nc3n(Cc3ccc(F)cc3)c2=O)c2ccccc21`, the Potency was 20.8 µM.

For `CN1CCN(c2ncc3nc(-c4cccc(C#N)c4)c(=O)n(C[C@H]4CCCO4)c3n2)CC1`, the Potency is over 20 µM.

For the molecule `Cc1cccc(CNc2nc(-c3c(C)noc3C)nc3ccccc23)c1`, the Potency was over 20 µM.

Regarding `c1ccc(Nc2ncnc3ccc(-c4ccc5c(c4)OCO5)cc23)cc1`, the Potency is over 20 µM.

Take `O=C(c1cnccn1)N1CCC2(CC1)CCN(c1ccccn1)CC2`: the Potency was over 20 µM.

For the molecule `Cc1ccccc1-c1cncnc1NCc1cccnc1`, the Potency was over 20 µM.

The record behind these values is PubChem BioAssay (NCATS).
